We go through eight compounds from ChEMBL document CHEMBL3988442, “University of Dundee, Small-Polar-MMV Screening Library” (2021).

For some of these results: Entries with a potency or affinity are not part of this list.

What all share (design): scale not given: direction of the effect not stated beside the values
Assay [1] has as its target Protein translocase subunit SecA (Escherichia coli (strain K12)) (UniProt P10408). Briefly: Assay to Identify E. coli SecA ATPase Inhibitors. In kind it is functional. The following applies: 30 µM.
In assay [2] the target is T1, Ubiquitin-activating enzyme e1, putative (Leishmania donovani (strain BPK282A1)) (UniProt E9BSI1).
T1 sequence (whole entry): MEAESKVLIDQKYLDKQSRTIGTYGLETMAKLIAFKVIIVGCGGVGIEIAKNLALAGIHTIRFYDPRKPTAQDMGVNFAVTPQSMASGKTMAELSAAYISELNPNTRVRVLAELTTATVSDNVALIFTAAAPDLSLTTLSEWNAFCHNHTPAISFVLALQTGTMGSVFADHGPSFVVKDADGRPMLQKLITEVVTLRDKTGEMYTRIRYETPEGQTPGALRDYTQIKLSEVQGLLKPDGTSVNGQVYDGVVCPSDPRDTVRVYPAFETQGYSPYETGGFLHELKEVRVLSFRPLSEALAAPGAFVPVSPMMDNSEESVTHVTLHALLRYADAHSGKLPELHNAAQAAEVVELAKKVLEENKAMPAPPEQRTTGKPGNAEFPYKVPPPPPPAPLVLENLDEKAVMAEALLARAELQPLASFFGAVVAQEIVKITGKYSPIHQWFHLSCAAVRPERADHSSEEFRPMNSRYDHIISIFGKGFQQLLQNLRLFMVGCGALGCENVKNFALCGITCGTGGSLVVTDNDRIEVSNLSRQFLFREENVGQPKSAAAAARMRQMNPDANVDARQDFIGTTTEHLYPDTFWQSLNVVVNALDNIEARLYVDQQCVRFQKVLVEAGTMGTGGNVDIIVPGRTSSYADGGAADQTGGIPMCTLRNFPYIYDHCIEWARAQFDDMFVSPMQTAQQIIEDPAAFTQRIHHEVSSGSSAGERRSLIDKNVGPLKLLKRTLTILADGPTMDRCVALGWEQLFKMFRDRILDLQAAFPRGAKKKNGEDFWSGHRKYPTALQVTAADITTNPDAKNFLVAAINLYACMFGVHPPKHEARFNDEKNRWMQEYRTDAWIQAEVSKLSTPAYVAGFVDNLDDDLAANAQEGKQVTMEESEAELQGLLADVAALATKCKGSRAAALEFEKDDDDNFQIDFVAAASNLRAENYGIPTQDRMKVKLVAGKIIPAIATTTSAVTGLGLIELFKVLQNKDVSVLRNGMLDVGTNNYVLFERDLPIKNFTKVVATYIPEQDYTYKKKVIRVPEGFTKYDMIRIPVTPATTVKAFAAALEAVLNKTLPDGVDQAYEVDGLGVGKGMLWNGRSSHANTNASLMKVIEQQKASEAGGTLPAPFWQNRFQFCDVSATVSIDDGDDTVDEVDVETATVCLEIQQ
As to the kind of experiment: Leishmania donovani Ubiquitin Activating Enzyme (LdE1). In kind it is functional. The conditions noted are these: 30 µM.

Assay [3] has as its target AMP-activated protein kinase, AMPK (Homo sapiens) (UniProt P54646+O43741+P54619+Q9UGJ0+Q9Y478+Q13131+Q9UGI9). As to the kind of experiment: AMP-dependent Kinase enzyme assay. An in vitro enzyme assay that detects ADP turnover that is directly proportional to AMPK activity. This uses naive AMPK that is activated during the assay with MK-8722. The assay is classed as functional. The following applies: 30 µM.

Assay [4] has as its target Sialic acid-binding Ig-like lectin 9 (Homo sapiens) (UniProt Q9Y336). Briefly: Hs-Siglec9 ALPHAscreen SOP 20170721. The following applies: 10 µM. (In Alpha technology, singlet oxygen from a donor bead excites a nearby acceptor bead.)
For a further assay, the system named is Trypanosoma cruzi. As to the kind of experiment: Trypanosoma cruzi phosphomannomutase and mannose-1-phosphate guanylyltransferase assay. The assay is classed as functional. The following applies: 10 µM.
For assay [5], the target named is T2, Arginase-2, mitochondrial (Homo sapiens) (UniProt P78540).
T2 sequence (whole entry): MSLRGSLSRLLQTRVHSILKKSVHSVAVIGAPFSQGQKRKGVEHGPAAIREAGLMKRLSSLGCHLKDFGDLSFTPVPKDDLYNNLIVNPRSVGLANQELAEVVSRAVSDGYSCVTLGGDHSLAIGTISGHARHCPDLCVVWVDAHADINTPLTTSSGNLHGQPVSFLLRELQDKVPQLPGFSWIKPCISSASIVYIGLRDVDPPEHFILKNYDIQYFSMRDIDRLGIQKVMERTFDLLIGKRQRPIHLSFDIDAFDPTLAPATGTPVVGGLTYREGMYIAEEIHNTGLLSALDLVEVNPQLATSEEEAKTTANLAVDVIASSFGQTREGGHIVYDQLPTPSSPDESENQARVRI
Briefly: in vitro enzyme assay to detect the production of urea directly proportional to the activity of Arginase II. Also: in the data most compounds retested in dose-response had high values. The assay is classed as functional. The conditions noted are these: 33.3 µM.

In assay [6] the target is T3, Proteasome subunit beta (Trypanosoma cruzi) (UniProt O96673).
T3 sequence (whole entry): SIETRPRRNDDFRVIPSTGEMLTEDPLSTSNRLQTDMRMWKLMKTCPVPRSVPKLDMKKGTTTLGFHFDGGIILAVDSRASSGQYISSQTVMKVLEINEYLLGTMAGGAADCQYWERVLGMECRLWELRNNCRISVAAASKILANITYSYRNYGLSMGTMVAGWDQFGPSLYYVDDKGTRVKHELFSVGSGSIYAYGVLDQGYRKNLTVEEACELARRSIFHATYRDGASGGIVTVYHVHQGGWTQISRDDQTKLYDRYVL
As to the kind of experiment: Trypanosoma cruzi proteasome chymotrypsin-like activity (TcProtChymo) assay. Also: in the data most compounds retested in dose-response had high values. In kind it is functional. The following applies: 9.37 µM.

The species entered for another assay is Homo sapiens. Briefly: To identify inhibition of the IFN signalling (Jak-Stat) pathway via expression of an eGFP reporter gene under the control of an IFN-stimulated response element (ISRE) containing MxA promoter. In kind it is functional. The following applies: 30 µM. For orientation: A reporter such as luciferase makes a cellular process visible.
In assay [7] the target is T4, Tyrosyl-tRNA synthetase, putative (Trypanosoma cruzi (strain CL Brener)) (UniProt Q4DSP6).
T4 sequence (whole entry): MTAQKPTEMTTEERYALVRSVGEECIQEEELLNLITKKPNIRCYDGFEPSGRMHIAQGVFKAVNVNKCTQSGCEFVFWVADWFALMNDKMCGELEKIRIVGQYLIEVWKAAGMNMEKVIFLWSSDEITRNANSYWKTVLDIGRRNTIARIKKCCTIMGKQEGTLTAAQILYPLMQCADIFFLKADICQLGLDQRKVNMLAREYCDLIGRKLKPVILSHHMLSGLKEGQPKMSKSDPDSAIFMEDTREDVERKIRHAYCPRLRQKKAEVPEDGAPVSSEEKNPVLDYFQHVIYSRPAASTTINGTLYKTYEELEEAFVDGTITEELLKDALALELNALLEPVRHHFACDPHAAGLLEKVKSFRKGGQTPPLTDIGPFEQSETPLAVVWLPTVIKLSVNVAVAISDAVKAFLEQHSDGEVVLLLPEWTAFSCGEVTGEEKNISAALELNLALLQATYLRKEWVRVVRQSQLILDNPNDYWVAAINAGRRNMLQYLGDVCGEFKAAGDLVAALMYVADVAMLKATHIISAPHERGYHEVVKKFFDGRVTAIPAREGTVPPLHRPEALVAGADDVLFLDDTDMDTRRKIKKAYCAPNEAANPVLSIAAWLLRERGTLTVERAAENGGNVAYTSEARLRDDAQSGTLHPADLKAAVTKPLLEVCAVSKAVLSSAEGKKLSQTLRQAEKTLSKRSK
As to the kind of experiment: Trypanosoma cruzi tyrosyl tRNA synthetase (TcYRS) _High Tyrosine SOP. Also: in the data most compounds retested in dose-response had high values. In kind it is functional. The conditions noted are these: 30 µM.

For assay [8], the target named is T4, Tyrosyl-tRNA synthetase, putative (Trypanosoma cruzi (strain CL Brener)). Briefly: Trypanosoma cruzi tyrosyl tRNA synthetase (TcYRS) SOP. The assay is classed as functional. The following applies: 30 µM.
For assay [9], the target named is Chromo domain-containing protein 1 (Saccharomyces cerevisiae (strain ATCC 204508 / S288c) (Baker's yeast)) (UniProt P32657). As to the kind of experiment: ScCHD-1 Enzyme Inhibition Assay. Also: in the data most compounds retested in dose-response had high values. The assay is classed as functional. The following applies: 30 µM.
Sequence of Chromo domain-containing protein 1 (Saccharomyces cerevisiae (strain ATCC 204508 / S288c) (Baker's yeast)) (P32657 whole entry, the tested form may be a part): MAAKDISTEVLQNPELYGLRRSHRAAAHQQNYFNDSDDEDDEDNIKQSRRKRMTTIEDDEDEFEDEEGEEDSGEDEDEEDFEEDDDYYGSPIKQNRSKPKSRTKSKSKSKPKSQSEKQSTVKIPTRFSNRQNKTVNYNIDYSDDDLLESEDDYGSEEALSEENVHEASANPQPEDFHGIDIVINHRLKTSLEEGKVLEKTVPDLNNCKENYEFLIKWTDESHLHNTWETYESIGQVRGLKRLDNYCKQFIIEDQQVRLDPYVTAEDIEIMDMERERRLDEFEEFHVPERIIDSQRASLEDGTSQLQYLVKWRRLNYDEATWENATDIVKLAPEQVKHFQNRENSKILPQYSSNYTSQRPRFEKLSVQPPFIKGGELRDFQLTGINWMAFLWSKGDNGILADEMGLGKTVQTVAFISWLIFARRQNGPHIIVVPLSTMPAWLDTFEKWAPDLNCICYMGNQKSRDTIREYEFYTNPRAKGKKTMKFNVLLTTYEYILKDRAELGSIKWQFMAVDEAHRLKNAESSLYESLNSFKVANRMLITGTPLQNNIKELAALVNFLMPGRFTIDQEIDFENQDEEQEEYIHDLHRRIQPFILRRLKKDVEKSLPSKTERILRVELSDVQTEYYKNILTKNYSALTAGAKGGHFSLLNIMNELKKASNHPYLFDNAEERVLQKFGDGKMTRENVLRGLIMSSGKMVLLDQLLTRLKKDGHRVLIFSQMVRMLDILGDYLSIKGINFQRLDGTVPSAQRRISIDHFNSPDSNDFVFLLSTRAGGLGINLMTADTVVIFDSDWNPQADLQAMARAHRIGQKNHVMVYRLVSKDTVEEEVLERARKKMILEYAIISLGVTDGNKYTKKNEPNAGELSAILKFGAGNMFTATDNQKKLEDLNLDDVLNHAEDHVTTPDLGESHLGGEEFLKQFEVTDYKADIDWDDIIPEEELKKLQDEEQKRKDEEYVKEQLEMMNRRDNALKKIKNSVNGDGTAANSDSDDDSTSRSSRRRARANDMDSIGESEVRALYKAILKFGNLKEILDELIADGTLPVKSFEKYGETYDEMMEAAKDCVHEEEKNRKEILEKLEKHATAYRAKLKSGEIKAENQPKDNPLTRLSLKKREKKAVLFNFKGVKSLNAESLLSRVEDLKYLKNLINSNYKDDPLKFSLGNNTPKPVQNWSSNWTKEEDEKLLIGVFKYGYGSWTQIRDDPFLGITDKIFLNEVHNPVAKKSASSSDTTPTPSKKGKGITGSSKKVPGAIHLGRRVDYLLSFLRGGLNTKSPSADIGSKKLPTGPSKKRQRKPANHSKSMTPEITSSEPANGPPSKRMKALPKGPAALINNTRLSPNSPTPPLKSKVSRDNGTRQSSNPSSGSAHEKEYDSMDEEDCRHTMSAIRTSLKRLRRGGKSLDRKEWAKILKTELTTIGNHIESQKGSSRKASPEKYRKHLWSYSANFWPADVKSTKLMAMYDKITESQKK

Sequence of Protein translocase subunit SecA (Escherichia coli (strain K12)) (P10408 whole entry): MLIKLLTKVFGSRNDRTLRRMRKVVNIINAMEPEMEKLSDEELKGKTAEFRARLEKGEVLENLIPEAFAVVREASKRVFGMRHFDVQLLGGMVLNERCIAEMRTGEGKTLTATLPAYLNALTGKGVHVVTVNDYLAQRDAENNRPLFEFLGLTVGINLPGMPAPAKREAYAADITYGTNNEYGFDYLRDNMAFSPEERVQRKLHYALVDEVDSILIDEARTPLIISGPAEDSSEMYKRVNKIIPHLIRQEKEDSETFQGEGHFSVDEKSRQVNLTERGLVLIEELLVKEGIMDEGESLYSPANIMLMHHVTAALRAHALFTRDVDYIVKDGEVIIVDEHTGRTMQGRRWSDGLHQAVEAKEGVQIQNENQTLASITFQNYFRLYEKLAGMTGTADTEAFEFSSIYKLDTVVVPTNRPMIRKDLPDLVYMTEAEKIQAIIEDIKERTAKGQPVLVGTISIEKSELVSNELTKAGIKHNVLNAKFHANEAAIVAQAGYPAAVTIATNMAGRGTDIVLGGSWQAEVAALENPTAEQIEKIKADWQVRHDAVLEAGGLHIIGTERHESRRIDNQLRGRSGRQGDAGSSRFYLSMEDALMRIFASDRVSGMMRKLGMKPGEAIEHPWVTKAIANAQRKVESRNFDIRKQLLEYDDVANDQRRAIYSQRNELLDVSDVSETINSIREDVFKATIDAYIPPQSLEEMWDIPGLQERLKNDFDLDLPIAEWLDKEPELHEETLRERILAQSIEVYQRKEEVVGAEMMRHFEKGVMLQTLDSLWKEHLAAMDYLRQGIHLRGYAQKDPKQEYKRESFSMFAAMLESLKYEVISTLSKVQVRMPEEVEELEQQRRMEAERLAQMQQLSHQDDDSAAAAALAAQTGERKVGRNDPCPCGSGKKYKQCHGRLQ
Sequence of Sialic acid-binding Ig-like lectin 9 (Homo sapiens) (Q9Y336 whole entry): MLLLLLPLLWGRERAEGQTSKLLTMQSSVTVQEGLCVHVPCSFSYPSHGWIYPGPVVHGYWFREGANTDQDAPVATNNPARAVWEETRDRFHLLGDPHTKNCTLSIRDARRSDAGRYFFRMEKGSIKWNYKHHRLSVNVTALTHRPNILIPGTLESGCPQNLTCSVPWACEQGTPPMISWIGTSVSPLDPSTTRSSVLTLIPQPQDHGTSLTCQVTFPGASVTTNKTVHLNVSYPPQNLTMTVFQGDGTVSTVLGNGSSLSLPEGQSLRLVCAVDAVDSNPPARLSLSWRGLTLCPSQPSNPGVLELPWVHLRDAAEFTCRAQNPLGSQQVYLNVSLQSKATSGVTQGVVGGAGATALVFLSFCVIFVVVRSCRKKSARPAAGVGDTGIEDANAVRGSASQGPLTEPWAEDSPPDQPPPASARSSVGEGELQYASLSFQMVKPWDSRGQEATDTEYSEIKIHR

Turning to `Cc1nnc(NC(=O)NC2CCOc3ccccc32)s1` (stereo not drawn), the Percent Effect is -3.11% in [1]; 5.48% in assay [2]; -3.94% in [3]; 7.64% in assay [4]; 1.59% in the assay on Trypanosoma cruzi; -4.39% in assay [5]. Further, the Percent Effect in assay [6] was 12.8%; in the assay filed under Homo sapiens, -9.09%; in assay [7], 12.5%; in [8], 23.5%; in assay [9] it was 1.07%.

Take `Cc1cc(C)n(CC2CCCN2CC(=O)N(C)C)n1` (stereo not drawn): the Percent Effect in [1] is -2.72%; in assay [2], -2.7%; in assay [3], -5.85%; in assay [4], 20%; in the assay on Trypanosoma cruzi, -2.92%; in assay [5] it was -4.01%. Further, the Percent Effect in [6] is 9.19%; in the assay filed under Homo sapiens, 3.86%; in assay [7], -0.493%; in assay [8], 1.24%; in assay [9], -0.0682%.

Take `CC(C)c1n[nH]c(C(=O)Nc2ccnn2C(C)C)c1Br`: the Percent Effect is -9.82% in assay [1]; 12.7% in [2]; -6.58% in assay [3]; 19.3% in assay [4]; 8.4% in the assay on Trypanosoma cruzi; -6.84% in [5]. The Percent Effect in assay [6] is 9.42%; in the assay listed under Homo sapiens, 39.4%; in assay [7] it was 7.39%; in assay [8], 13.9%; in assay [9], -9.92%.

Turning to `CC(CCc1ccco1)NC(=O)Nc1cc(C(F)(F)F)c[nH]c1=O` (stereo not drawn), the Percent Effect was -8.08% in assay [1]; 7.89% in [2]; 40.7% in [3]; 3.56% in assay [4]; 0.467% in the assay with Trypanosoma cruzi; -3.24% in [5]. Besides, the Percent Effect is 13.1% in [6]; 17% in the assay filed under Homo sapiens; 7.39% in [7]; 13.6% in [8]; -2% in assay [9].

On to `Cc1ccc(CC(=O)N2Cc3nccn3CC(CN(C)C)C2)cc1` (stereo not drawn), for which the Percent Effect in [1] is 2.93%; in assay [2], 11%; in [3] it was -4.31%; in assay [4] it was 9.23%; in the assay with Trypanosoma cruzi, 0.198%; in assay [5], 5.59%. Further, the Percent Effect is 15.3% in assay [6]; 20.1% in the assay filed under Homo sapiens; 8.33% in [7]; 16.1% in assay [8]; -2.84% in assay [9].

As to `Cc1nc2c(c(C)c1CC(=O)Nc1cccc(C#N)c1)c(=O)[nH]n2C`, the Percent Effect in assay [1] was -5.36%; in assay [2] it was 7.79%; in [3], 0.36%; in assay [4] it was -4.8%; in the assay with Trypanosoma cruzi, -4.8%; in [5] it was -1.9%. The Percent Effect in [6] was 10.8%; in the assay listed under Homo sapiens, 16.6%; in assay [7] it was 2.86%; in assay [8], 2.35%; in [9], -19.9%.

Turning to `COc1ccc(C(CO)NC(=O)Nc2cccc(C#N)c2)cc1` (stereo not drawn), the Percent Effect in assay [1] was -1.84%; in assay [2], 16.2%; in assay [3], -2.87%; in assay [4], 19.4%; in the assay on Trypanosoma cruzi, 3.86%; in assay [5], -0.952%. Also, the Percent Effect in [6] is 15.3%; in the assay filed under Homo sapiens it was 8.24%; in assay [7], 7.94%; in assay [8] it was 17.1%; in assay [9], -9.96%.

For the compound `COCC(=O)N(C)Cc1ccc(Cl)c(Cl)c1`, the Percent Effect is -4.08% in assay [1]; -2.63% in assay [2]; 8.5% in assay [3]; 7.96% in assay [4]; -3.21% in the assay with Trypanosoma cruzi; -5.92% in assay [5]. The Percent Effect is 21.2% in assay [6]; 10.7% in the assay filed under Homo sapiens; 0% in [7]; 2.6% in [8]; -8.73% in assay [9].
